The results in this text go back to PubChem BioAssay (NCI).

For this assay, the system named is HL-60(TB) leukemia. Kind of assay: NCI-60 one-dose screen, 48 h (100 = growth as untreated, 0 = no growth, -100 = all killed). The settings on record: 10 µM unless noted.

The structures appear in SMILES notation. Compounds without any hit were thinned out: in the full panel of roughly 83,000, 20% have a hit.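 Single-concentration screen, 48 h exposure, 96-well plates. Endpoint: percent growth. Below 10 = active.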 A number with no mark means an inactive call. The source made the active and inactive calls.

Consider `O=C(CSc1nnc(-c2ccc(-c3nc4ccc(Cl)cc4[nH]3)cc2)o1)Nc1ccc(Cl)cc1`, for which the growth is 4.27% (active).

As to `S=c1nc(-c2ccccc2)cc(-c2cc3ccccc3nc2Cl)[nH]1`, the growth is 8.96% (active).

Consider `O=C(N/N=C/c1ccsc1)c1[nH]c2ccc(Br)cc2c1-c1ccccc1`, for which the growth is -33.7% (active).

As to `COc1cnc2c(c1)C(=O)c1c-2n(CCCNCCO)c(=O)c2cc(OC)c(OC)cc12`, the growth is 61.3%.

In the case of `COC[C@@H](CC(C)C)N=C1N/C(=C\c2ccc3ncsc3c2)C(=O)N1C`, the growth was -1.54% (active).

Take `CCOC(=O)c1ccc(NC(=O)CSC(CC(=O)c2sc(Nc3ccccn3)nc2C)c2ccccc2F)cc1` (stereo unspecified): the growth is 2.8% (active).
